IP6K1 inhibitor: Primary qHTS assay for small molecule inhibitors of Inositol hexaphosphate kinase 1 (IP6K1). activity change, % (series mostly up to about 58 µM). IP6K1 kinase, ADP-Glo luminescence, 2 h; active compounds read low. AID 1645851, 2021. 140,000 tested, 0.81% active. Inositol hexakisphosphate kinase 1 (Homo sapiens), Q92551; in the data active = activity change below about -25%
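ADP-Glo luminescence measures ADP made by human IP6K1 during a 2 h RT reaction with ATP/IP6 (mix at 1.3 mM/130 uM); top library doses 57.5 and 19.1 uM final.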
SNCA expr inhib: Primary qHTS assay for inhibitors of alpha-synuclein gene (SNCA) expression | AID 1671194, 2021 | 140,000 tested, 0.17% active | HEK-293 SNCA-luciferase knock-in, luminescence, 24 h | Potency, µM (series often up to 57.2 µM), most hits filed as inhibitors; note: nearly all actives have a fitted effect of over 45% in size
HEK293 viab: GF-AFC viability counterscreen for inhibitors of alpha-synuclein gene (SNCA) expression | HEK-293-SNCA-luc viability, GF-AFC fluorescence, 24 h | Potency, µM (highest dose often 57.1 µM), actives largely listed as cytotoxic | 150,000 tested, 0.12% active | AID 1671193, 2021; note: nearly all actives have a fitted effect of over 30% in size
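HEK-293-SNCA-luc cells (1500/well) plated 24 h, then exposed 24 h to a dilution series; GF-AFC added 30 min at 37C, fluorescence 405/540 nm; normalised to medium-only and DMSO wells, Hill fit.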
KDM5B inh: Primary screen for KDM5B Histone Demethylases FDH-coupled qHTS. 220,000 tested, 2.6% active. Potency, µM (top dose mostly 57.7 µM), most hits filed as inhibitors. KDM5B demethylase, FDH-coupled NADH fluorescence (FDH is formaldehyde dehydrogenase); note: nearly all actives have a fitted effect of over 70% in size
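Coupled FDH/NAD⁺ fluorescence readout. KDM5BΔAP 200 nM final; compound titration, 10 min RT preincubation; substrate mix 12.5 µM H3K4me3, 25 µM 2-OG, 50 µM Fe(II), 100 µM ascorbate, 0.25 mM NAD⁺, 0.25 U/mL FDH; ΔRFU over 30 min.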
Of the large screens only hits and unclear results are named; the others gave an inactive call. Sampled rows, rich in hits. Any-hit rate of the full collection: about 2.9%. Unless noted, calls come from the whole dose curve; as a rule, active = well fitted curve in the direction sought with a large enough effect; inconclusive = small, poorly fitted or top-dose-only effect, or another doubt; inactive = no such curve, though single readings can be large; an effect the other way counts as inactive or inconclusive.

COc1ccc(Cl)cc1-c1ccc2c(c1)C(=O)N1CCN(C(=O)c3ccco3)C[C@H]1C(=O)N2	KDM5B inh 35µM
Cc1nc(CCC(=O)NCc2cc(Cl)cc3c(C)c(-c4ccccc4)[nH]c23)n[nH]1	KDM5B inh 25µM
CC1CCN(C(=O)c2ccc(-c3ccc(N4CCSCC4)nc3)cc2)CC1	SNCA expr inhib inconclusive, HEK293 viab inconclusive, KDM5B inh 28µM
O=C(NCc1cccs1)C1CCCN(Cc2cccc(-c3ccc(F)cc3F)c2)C1 (centres undefined)	SNCA expr inhib inconclusive (no result: KDM5B inh)
Cc1ccc(S(=O)(=O)c2nnn3c2nc(N2CCOCC2)c2ccccc23)cc1	KDM5B inh 79.4µM
CCC1(CC)CCN(C(=O)CC2COc3ccc(C(=O)N(C)C)cc3N2C)C1 (centres undefined)	none
Cc1nc(N=Nc2ccc(S(=O)(=O)O)cc2S(=O)(=O)O)c(COP(=O)(O)O)c(C=O)c1O	none (no result: IP6K1 inhibitor, KDM5B inh)
CC(C)c1nc(N2CCCCCC2)ncc1C(=O)O	KDM5B inh 28.2µM
CN(CCc1noc(-c2ccccc2)n1)S(=O)(=O)c1cccc2nsnc12	none (no result: IP6K1 inhibitor, SNCA expr inhib, HEK293 viab)
FC(F)(F)c1cccc2c(N3CCC4(CCCN4Cc4ncc[nH]4)CC3)ccnc12	KDM5B inh 28µM
Cc1ccc(Nc2ccnc(N3CCC(NC(=O)NC(C)C)CC3)n2)cc1	none (no result: KDM5B inh)
CC#CC(=O)Nc1ccc2ncnc(Nc3cccc(Br)c3)c2c1	HEK293 viab inconclusive (no result: SNCA expr inhib, KDM5B inh)
O=C(NCC1Cn2cccc2CN1Cc1ccccc1)C1CC1 (centres undefined)	KDM5B inh 28µM
COc1ccc(NC(=O)NCC2Cn3cccc3CN2Cc2ccccc2)cc1 (centres undefined)	none (no result: KDM5B inh)
N#Cc1cccc(C(=O)N2CC(COc3ccccc3)C3(C2)CN(c2ccccc2)C3)c1 (centres undefined)	KDM5B inh 35.5µM
Cc1cn2nc(C(=O)NCc3ccccc3F)cc2c(N2CCSCC2)n1	SNCA expr inhib inconclusive, KDM5B inh inconclusive
Cc1ccc(C)c(OCC(=O)c2ccc3c(c2)N(CCCC(=O)NC2CCCCC2)C(=O)CO3)c1	HEK293 viab 18µM
Cc1oc(C(O)c2ccccc2F)nc1C(=O)Nc1ccc(C(N)=O)cc1 (centres undefined)	none
COc1ccc(OC)c(-c2cc(-c3cccs3)nc3c(C)noc23)c1	KDM5B inh 40µM
CCc1nc(C)c(C(=O)Nc2nn(C)c3cccc(N4CCOC4=O)c23)o1	none
Cc1ccc(C(=O)N2CCc3c(nc4cc(-c5ccccc5)[nH]n4c3=O)C2)cn1	KDM5B inh 25µM
CC1(CCCCc2ccccc2)COc2ccc(C(=O)Nc3cccnc3)cc2N1 (centres undefined)	SNCA expr inhib inconclusive, KDM5B inh 28.2µM
Cc1ccccc1NC(=O)N1CCc2c(c3cc(F)ccc3n2C)C1	KDM5B inh 28µM
O=C(c1ccc(C(F)(F)F)cc1)N1CCCN(c2ccnc3ccnn23)CC1	none (no result: KDM5B inh)
O=C(O)c1cc(I)cc(I)c1	none (no result: IP6K1 inhibitor, SNCA expr inhib, HEK293 viab)
O=C(O)c1cccc(-c2ccc(F)cc2)c1	none (no result: IP6K1 inhibitor, SNCA expr inhib, HEK293 viab)
COc1ccc(-c2ccc3c(c2)C(=O)N2CC[C@H](NC(=O)COCC(=O)O)[C@H]2C(=O)N3)cc1	KDM5B inh 20µM
CC(C)c1nc2c(c(-c3ccc(Cl)cc3)n1)CCN(Cc1ccsc1)CC2	SNCA expr inhib inconclusive, KDM5B inh inconclusive
COc1ccc(C(=O)N2CC(N3C(=O)c4c(c(C)nn4-c4ccccc4)C3C3CC3)C2)cc1 (centres undefined)	none (no result: SNCA expr inhib, HEK293 viab, KDM5B inh)
C=CCN1CCN(C(=O)c2nnn3cc(-c4ccccc4)[nH]c(=O)c23)CC1	KDM5B inh 28.2µM
Cc1cc(C)c(CNC(=O)c2cc(-c3ccc(CN4CCOCC4)cc3)cc3c2cnn3C2CCCC2)c(=O)[nH]1	none (no result: KDM5B inh)
OCCN1CCN(c2ccc(-c3nc(-c4cccc(C(F)(F)F)c4)no3)cn2)CC1	KDM5B inh 28µM
O=C(NCC1CCCO1)c1noc(-c2ccc[nH]c2=O)n1 (centres undefined)	KDM5B inh 28µM
COc1ccccc1-c1cnc(Nc2cc(F)cc(N3CCOCC3)c2)c2c1CCO2	KDM5B inh inconclusive
COc1ccc2[nH]c(C(=O)N3C[C@@H](CO)[C@H](c4ccncc4)C3)cc2c1	KDM5B inh 32µM
CCOc1cccc(C(=O)Nc2ccc(-c3nc4ncccc4o3)cc2C)c1	none
CNC(=O)c1cc(-c2ccccc2)cc2c1OCCN2Cc1cccnc1	HEK293 viab inconclusive, KDM5B inh 32µM
CSc1ccc2cc(CN(C)CCO)c(-c3ccc(Cl)cc3)nc2c1	KDM5B inh 28µM
